In PubChem BioAssay (NCI):
“And” between values parts separate entries of the source, which are not always exact repeats. Equal entries are not always repeated. Compounds without any hit were thinned out: in the full panel of roughly 83,000, 20% have a hit.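 For each line, cells grew in 96-well plates with the test compound present at a single concentration for 48 hours.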 A number with no mark means an inactive call. The source made the active and inactive calls. The calls were made as follows: active = growth percent below 10; inactive = the rest.

Columns and labels:
Test in all cases: NCI-60 one-dose screen, 48 h (100 = growth as untreated, 0 = no growth, -100 = all killed)
HT29 colon = settings: 10 µM unless noted
SNB-75 CNS = settings: 10 µM unless noted
SNB-19 CNS = settings: 10 µM unless noted
U251 CNS = settings: 10 µM unless noted
PC-3 prostate = settings: 10 µM unless noted
SK-MEL-5 melanoma = settings: 10 µM unless noted
UACC-62 melanoma = test system: UACC-62 melanoma
LOX IMVI melanoma = settings: 10 µM unless noted
SK-MEL-28 melanoma = settings: 10 µM unless noted
SK-MEL-2 melanoma = settings: 10 µM unless noted

SMILES	growth (HT29 colon)	growth (SNB-75 CNS)	growth (SNB-19 CNS)	growth (U251 CNS)	growth (PC-3 prostate)	growth (SK-MEL-5 melanoma)	growth (UACC-62 melanoma; 10 µM unless noted)	growth (LOX IMVI melanoma)	growth (SK-MEL-28 melanoma)	growth (SK-MEL-2 melanoma)	growth (UACC-62 melanoma; 10 µM)	growth (UACC-62 melanoma; 100 µM)
CC(C)(C)c1ccc(S(=O)(=O)O)s1	106%	92.4%	95.5%	105%	52.7%	109%	93.8%	102%	112%	–	–	–
CO[C@H]1/C=C/O[C@@]2(C)Oc3c(C)c(O)c4c(O)c(c(/C=N/N5C(C)CN(Cc6ccccc6)CC5C)c(O)c4c3C2=O)NC(=O)/C(C)=C\C=C\[C@H](C)[C@H](O)[C@@H](C)[C@@H](O)[C@@H](C)[C@H](OC(C)=O)[C@@H]1C (some centres undefined)	87.6%	127%	97.8%	56.9%	-19.5% (active)	67.4%	72.8%	76%	94.2%	-39.4% (active)	–	–
c1cnc2n[nH]c(Nc3ncnc4c3sc3ncccc34)c2c1	95.4%	84%	101%	97.1%	104%	102%	87.1%	85.6%	99%	103%	–	–
Cc1nn(-c2ccccc2)c2nc3c(nc12)C(=O)CCC3	99%	98.2%	104%	102%	90%	88.3%	86.3%	90.3%	114%	90%	–	–
COc1cc2cn3c4ccc(O)cc4nc(N)c3c2cc1OC	24.3%	2.21% (active)	20.5%	4.61% (active)	35.8%	-54.9% (active)	-59.4% (active)	-40.5% (active)	39%	21.2%	–	–
O=[N+]([O-])c1ccc2c(c1)S(=O)c1cc([N+](=O)[O-])ccc1N2	95%	87.2%	109%	105%	88.6%	96.2%	93.5%	102%	104%	105%	–	–
Cc1nn(-c2ccc(Cl)cc2)c2nc3c(nc12)C(=O)C(=O)c1ccccc1-3	4.77% (active)	-2.08% (active)	62.4%	77.5%	73.9%	43.8%	73.3%	62.6%	67.2%	99.1%	–	–
c1ccc2c(c1)[nH]c1c2cc[n+]2cc3c(cc12)CCCC3	18.5%	77.3%	35.1%	16.3%	22.8%	18.3%	–	19.5%	–	-8.25% (active)	29.6%	-23.2% (active) and -48.3% (active)
c1ccc(-n2nnnc2-c2cccc3ccccc23)cc1	-1.01% (active)	-7.18% (active)	36.7%	19.5%	5.09% (active)	22.2%	31.6%	18.6%	56.5%	23.8%	–	–
C[N+]1(CCc2ccccc2)CCC(CCC2CC[N+](C)(CCc3ccccc3)CC2)CC1 (centres undefined)	94%	83.9%	98.1%	87.9%	101%	100%	85.7%	102%	111%	119%	–	–
Nc1nc2ncc(CCNc3ccc(C(=O)NC(CCC(=O)O)C(=O)O)cc3)nc2c(=O)[nH]1 (centres undefined)	109%	81.3%	111%	100%	106%	98.9%	99.6%	98.3%	125%	2.9% (active)	–	–
C/C(=N/N=C(N)N)c1ccc(N)cc1	103%	102%	96.3%	99.3%	92.1%	107%	105%	96.6%	110%	154%	–	–
CCCc1cccc(CCC)c1O	103%	118%	109%	85.7%	100%	104%	107%	100%	117%	133%	–	–
COc1ccc(-n2nnc(C(=O)O)c2-c2cc(OC)c(OC)c(OC)c2)cc1	97.2%	95.5%	104%	95.9%	106%	104%	109%	94.9%	104%	95%	–	–
Cc1cc(NC(=O)c2ccc(N)cc2)ccc1N=Nc1ccc2c(O)c(N=Nc3ccc(Cl)c(S(=O)(=O)O)c3)c(S(=O)(=O)O)cc2c1	91%	104%	105%	68.7%	92%	65.1%	88.5%	72.7%	96.4%	98.3%	–	–
Cn1cc(-c2csc(-c3c[nH]c4ncccc34)n2)c2cc(F)cnc21	90.6%	66.2%	89%	83.3%	69.1%	61.4%	64.7%	64.3%	96.2%	89.7%	–	–
Cn1c(N)c(N=O)c(=O)[nH]c1=O	98.8%	97%	105%	95.9%	98.7%	102%	103%	102%	108%	97.8%	–	–
O=C1c2nsnc2C(=O)c2c(F)c(F)c(F)c(F)c21	-54.8% (active)	-76.4% (active)	-86.8% (active)	-76.3% (active)	7.59% (active)	-61.1% (active)	-86.9% (active)	-49.4% (active)	-92.5% (active)	-75.4% (active)	–	–
O=C(COC(=O)[C@H](C[Se][Se]C[C@H](NC(=O)c1ccc(Br)cc1F)C(=O)OCC(=O)c1ccc(F)cc1)NC(=O)c1ccc(Br)cc1F)c1ccc(F)cc1	3.66% (active)	-100% (active)	-86.3% (active)	-100% (active)	-51.6% (active)	-18.8% (active)	-4.12% (active)	-83% (active)	-90.6% (active)	-58.9% (active)	–	–
COC(=O)[C@]1(CCSC)N[C@H](c2cn(-c3ccccc3)nc2C)[C@@H]2C(=O)N(c3ccc(C)cc3)C(=O)[C@@H]21	99.7%	93.3%	97.8%	95.7%	98.1%	115%	102%	97.9%	109%	101%	–	–
Cn1cc(-c2csc(-c3cn(C)c4ncccc34)n2)c2cc(F)cnc21	69.8%	75.2%	83.3%	82.4%	65%	60.6%	65.3%	72.4%	83.8%	98.7%	–	–
CCOC(=O)C1=C(C)N2C(=NC3=C(CCC/C3=C\c3ccc(Cl)cc3)C2c2ccc(Cl)cc2)S1 (centres undefined)	-54.3% (active)	64.2%	55.4%	-100% (active)	24.3%	40.8%	54.7%	-100% (active)	48.8%	76.6%	–	–
O=C(CSCC(=O)N/N=C/c1ccccc1O)N/N=C\c1ccccc1O	42.7%	36.8%	31.2%	26.8%	25%	24%	11.2%	12.4%	40.4%	16.7%	–	–
C[C@]12C[C@H](O)[C@H]3[C@@H](CCC4=CC(=O)CC[C@@]43C)[C@@H]1CC[C@@H]2C(=O)CO	108%	78.5%	95.6%	93.5%	97.3%	91%	91.4%	97.7%	102%	93.4%	–	–
CCS(=O)(=O)OCCCl	104%	70%	94.3%	92.1%	97.6%	103%	101%	98.5%	120%	83.7%	–	–
O=C1C2C3C=CC(O3)C2C(=O)N1Nc1ccccc1 (centres undefined)	112%	93.3%	111%	109%	97.5%	109%	100%	98%	105%	133%	–	–
Cc1nn(-c2ccc(Cl)cc2)c2nc3c(nc12)C(=O)c1ccccc1-3	65.1%	95.5%	87.2%	47%	54.9%	65.8%	55.2%	51.2%	28.4%	79.7%	–	–
